Holding throughout (experiment): NCI-60 one-dose screen, 48 h (100 = growth as untreated, 0 = no growth, -100 = all killed)
One assay deals with DU-145 prostate. The note with it: 10 µM unless noted.
The subject of the next assay is K-562 leukemia. The note with it: 10 µM unless noted.
The next assay deals with MDA-MB-231 breast. The note with it: 10 µM unless noted.
The next assay relates to RXF 393 renal. The note with it: 10 µM unless noted.
Another assay deals with SF-268 CNS. The note with it: 10 µM unless noted.
The next assay has as its system SF-295 CNS. The note with it: 10 µM unless noted.
The next assay relates to SF-539 CNS. The note with it: 10 µM unless noted.
The next assay deals with UACC-257 melanoma. The note with it: 10 µM unless noted.
The subject of the next assay is M14 melanoma. The note with it: 10 µM unless noted.
Another assay deals with HCT-15 colon. The note with it: 10 µM unless noted.
The next assay relates to HT29 colon. The note with it: 10 µM unless noted.
In a further assay the test system is SNB-75 CNS. The note with it: 10 µM unless noted.
The test system of a further assay is SNB-19 CNS. The note with it: 10 µM unless noted.
Another assay deals with U251 CNS. The note with it: 10 µM unless noted.
The subject of a further assay is PC-3 prostate. The note with it: 10 µM unless noted.
For the next assay, the system named is SK-MEL-5 melanoma. The note with it: 10 µM unless noted.
In the next assay the test system is UACC-62 melanoma. The note with it: 10 µM unless noted.
In the next assay the test system is LOX IMVI melanoma. The note with it: 10 µM.
In another assay the test system is MALME-3M melanoma. The note with it: 10 µM unless noted.
Another assay relates to SK-MEL-28 melanoma. The note with it: 10 µM unless noted.

This is an account of results in PubChem BioAssay (NCI).

Structures are written as SMILES. The panel holds about 83,000 compounds, 20% with a hit somewhere; the sample as a whole holds those more often.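 48-hour exposure, single concentration, 96-well plates; percent growth endpoint where 0 means no net growth. Active: below 10.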 A number with no mark means an inactive call. Activity calls are given as the source filed them.

For `Clc1ccc(Cc2nc3ccccc3s2)cc1`, the growth in the assay on DU-145 prostate is 98.6%; with K-562 leukemia, 98.1%; in the assay on MDA-MB-231 breast, 74%; in the assay with RXF 393 renal, 112%; in the assay on SF-268 CNS, 88.5%; in the assay with SF-295 CNS, 91.5%. Further, the growth in the assay on SF-539 CNS is 106%; with UACC-257 melanoma, 97.7%; in the assay on M14 melanoma, 98.2%; in the assay on HCT-15 colon it was 88%; in the assay with HT29 colon, 118%; with SNB-75 CNS, 83.9%. Moreover, the growth with SNB-19 CNS was 121%; in the assay on U251 CNS, 79.4%; with PC-3 prostate it was 63%; with SK-MEL-5 melanoma it was 96.9%; with UACC-62 melanoma, 87.7%; in the assay with LOX IMVI melanoma, 74.3%.

In the case of `CN1CCC(c2ccccc2)(c2ccccc2)C(=O)C1`, the growth with DU-145 prostate is 102%; in the assay with K-562 leukemia, 65.6%; in the assay on MALME-3M melanoma it was 90.7%; with RXF 393 renal, 95.7%; in the assay with SF-268 CNS it was 104%; in the assay on SF-295 CNS, 85.8%. In addition, the growth in the assay with SF-539 CNS is 94.3%; in the assay with UACC-257 melanoma it was 95%; in the assay on M14 melanoma, 92.4%; with HCT-15 colon, 70.2%; with HT29 colon, 81.7%; with SNB-75 CNS it was 58%. For the same compound, the growth in the assay with SNB-19 CNS is 90.7%; in the assay with PC-3 prostate, 85.7%; with SK-MEL-5 melanoma, 97.7%; with UACC-62 melanoma, 93.6%.

As to `O=C1C=CC(=O)N1c1ccc(O)cc1`, the growth is 117% in the assay on DU-145 prostate; 91.1% in the assay on K-562 leukemia; 94.7% in the assay on MDA-MB-231 breast; 110% in the assay on RXF 393 renal; 109% in the assay on SF-268 CNS; 114% in the assay with SF-295 CNS. In addition, the growth in the assay with SF-539 CNS was 111%; with UACC-257 melanoma, 106%; with M14 melanoma, 105%; in the assay with HCT-15 colon it was 102%; with HT29 colon, 112%; in the assay on SNB-75 CNS, 98.1%. The growth in the assay with SNB-19 CNS is 103%; in the assay with U251 CNS, 99.9%; in the assay on PC-3 prostate, 98.3%; with SK-MEL-5 melanoma, 102%; in the assay on UACC-62 melanoma it was 95.4%; with LOX IMVI melanoma it was 99.8%. For the same compound, in the assay with SK-MEL-28 melanoma, the growth is 107%.

As to `COc1ccc(/C=C2/C(=O)ON=C2C)cc1`, the growth in the assay on DU-145 prostate was 109%; in the assay on K-562 leukemia, 100%; in the assay with MDA-MB-231 breast it was 96.8%; with RXF 393 renal, 102%; in the assay with SF-268 CNS, 104%; in the assay on SF-295 CNS, 110%. Further, the growth was 107% in the assay on SF-539 CNS; 100% with UACC-257 melanoma; 109% with M14 melanoma; 112% in the assay with HCT-15 colon; 99.2% in the assay on HT29 colon; 106% in the assay on SNB-75 CNS. In addition, the growth is 106% in the assay on SNB-19 CNS; 98.6% in the assay on U251 CNS; 97.6% in the assay on PC-3 prostate; 103% with SK-MEL-5 melanoma; 90.3% in the assay on UACC-62 melanoma; 99.4% with LOX IMVI melanoma. In the assay with SK-MEL-28 melanoma, the growth is 106%.

Turning to `N#C/C(=N\Nc1ccc(Cl)cc1)C(=O)C1CC1`, the growth in the assay with DU-145 prostate is 74.4%; in the assay with K-562 leukemia, 63.2%; with MALME-3M melanoma it was 31.1%; in the assay with RXF 393 renal it was 84.9%; with SF-295 CNS it was 40.9%; with SF-539 CNS it was 59.7%. Also, the growth in the assay on UACC-257 melanoma is 3.99% (active); in the assay with M14 melanoma, 52.2%; with HCT-15 colon, 53.9%; in the assay with HT29 colon it was 67.6%; with SNB-75 CNS, 56.5%; with U251 CNS, 40.5%. The growth was 54.3% in the assay on PC-3 prostate; 0.976% (active) with SK-MEL-5 melanoma; 32.1% in the assay with UACC-62 melanoma; 67.2% in the assay on LOX IMVI melanoma; 53.9% in the assay on SK-MEL-28 melanoma.

Consider `COc1cc([C@@H]2c3cc4c(cc3[C@H](OC3OC5COC(c6ccccc6)OC5C(O)C3O)[C@H]3COC(=O)[C@H]23)OCO4)cc(OC)c1OC` (some centres undefined), for which the growth in the assay with DU-145 prostate was 57%; in the assay on K-562 leukemia it was 15.9%; with MDA-MB-231 breast it was 66.3%; in the assay with RXF 393 renal it was 65.7%; in the assay with SF-268 CNS, 29.3%; with SF-295 CNS it was 35.8%. Further, the growth in the assay with SF-539 CNS was 19.4%; in the assay on UACC-257 melanoma, 57.5%; with HCT-15 colon, 41.1%; in the assay with HT29 colon it was 23.2%; in the assay with SNB-75 CNS, 75.9%; in the assay with SNB-19 CNS, 79.9%. For the same compound, the growth in the assay with U251 CNS is 55.8%; in the assay with PC-3 prostate, 8.28% (active); in the assay on UACC-62 melanoma, 79.4%; with LOX IMVI melanoma, 30.2%; with SK-MEL-28 melanoma, 58.3%.

Turning to `CCOC(=O)c1[nH]c(C#N)c(C(=O)OCC)c1C`, the growth is 106% with DU-145 prostate; 109% with MALME-3M melanoma; 102% in the assay on MDA-MB-231 breast; 90.5% in the assay with RXF 393 renal; 111% in the assay with SF-268 CNS; 89.3% in the assay with SF-295 CNS. Also, the growth was 104% in the assay with SF-539 CNS; 104% with UACC-257 melanoma; 109% in the assay on M14 melanoma; 92.2% with HCT-15 colon; 103% with HT29 colon; 96.9% in the assay with SNB-75 CNS. The growth in the assay on SNB-19 CNS was 106%; in the assay with PC-3 prostate, 102%; in the assay on SK-MEL-5 melanoma it was 102%; with UACC-62 melanoma it was 91.2%; in the assay with LOX IMVI melanoma it was 107%; with SK-MEL-28 melanoma, 112%.

With `NNc1cccc([N+](=O)[O-])c1`, the growth with DU-145 prostate is 104%; in the assay with MALME-3M melanoma it was 101%; in the assay with MDA-MB-231 breast, 58.9%; in the assay with RXF 393 renal, 122%; in the assay on SF-268 CNS, 72.6%; in the assay with SF-295 CNS, 89.5%. For the same compound, the growth was 100% in the assay on SF-539 CNS; 99% in the assay with UACC-257 melanoma; 99.9% in the assay with M14 melanoma; 101% with HCT-15 colon; 99.6% with HT29 colon; 107% in the assay on SNB-19 CNS. The growth with U251 CNS is 89%; in the assay on PC-3 prostate it was 86.4%; in the assay on UACC-62 melanoma, 77.2%; in the assay on LOX IMVI melanoma, 76.6%; in the assay with SK-MEL-28 melanoma, 115%.

Turning to `Cc1ccccc1NC(=O)Cc1csc2[n+]1C(=O)/C(=C/c1ccc([N+](=O)[O-])cc1)S2`, the growth in the assay with K-562 leukemia was 88.3%; in the assay on MALME-3M melanoma it was 99.3%; with MDA-MB-231 breast it was 97.7%; in the assay with RXF 393 renal, 111%; in the assay on SF-268 CNS, 95.9%; in the assay with SF-295 CNS it was 99.7%. For the same compound, the growth with SF-539 CNS was 104%; in the assay on UACC-257 melanoma, 104%; in the assay with M14 melanoma, 85.8%; in the assay with HCT-15 colon, 100%; in the assay on HT29 colon, 113%; in the assay with SNB-75 CNS, 80.9%. The growth was 102% in the assay with SNB-19 CNS; 85.9% with PC-3 prostate; 94.3% with SK-MEL-5 melanoma; 88.2% in the assay on UACC-62 melanoma; 86.6% in the assay on LOX IMVI melanoma; 95.8% in the assay on SK-MEL-28 melanoma.
